Anthrax LF prot: blocks Bacillus anthracis lethal factor protease. P15917. multiplex microsphere protease cleavage assay, LF. inhibition, % at 10 µM. actives 0.12% (n = 360,000); in the data active means inhibition above about 30%; inconclusive means no clear call, values can overlap the other calls; further: plate controls were buffer without enzyme for full effect and enzyme alone for no effect
Autofluor counter: counter-screen for toxin protease inhibitors: compound fluorescence; fluorescence intensity (test concentration not listed); AID 624483; compound autofluorescence counterscreen, microsphere flow cytometry; active compounds read high; actives 3.1% (n = 360,000); in the data active means fluorescence intensity above about 16000; inconclusive means no clear call, values can overlap the other calls
BoNT-F LC inh: inhibitors of Botulinum neurotoxin F light chain protease | actives 0.22% (n = 360,000) | Multiplex microsphere protease cleavage assay, flow cytometry | AID 588497 | inhibition, % at 10 µM; in the data active means inhibition above about 35%, passing the limit was not always enough; inconclusive means no clear call, values can overlap the other calls; further: plate controls were buffer without enzyme for full effect and enzyme alone for no effect
BoNT-A LC inh2: BoNT A light chain protease inhibition | multiplex microsphere protease substrate cleavage, flow cytometry | inhibition, % at 10 µM | actives 0.17% (n = 360,000); in the data active means inhibition above about 30%; inconclusive means no clear call, values can overlap the other calls; further: plate controls were buffer without enzyme for full effect and enzyme alone for no effect
BoNT-A LC CP1: inhibitors of Botulinum neurotoxin A light chain protease | shares compounds with BoNT-F LC inh | multiplex microsphere protease assay, flow cytometry | inhibition, % at 10 µM | actives 3% (n = 720); in the data active means inhibition above about 32%
BoNTF LC inh 1: blocks botulinum neurotoxin F light chain protease; AID 602140; 720 tested, under 10 active; shares compounds with BoNT-F LC inh; multiplex microsphere protease cleavage assay, flow cytometry; inhibition, % at 10 µM; call rule not given here
Anthrax LF CP1: Bacillus anthracis lethal factor protease inhibition; inhibition, % at 10 µM; multiplex microsphere protease cleavage assay, LF; 720 tested, under 10 active; shares compounds with BoNT-F LC inh; call rule not given here
BoNT-A LC CP2: blocks botulinum neurotoxin A light chain protease. inhibition, % at 10 µM. shares compounds with BoNT-A LC inh2. AID 602325. actives 10% (n = 150). multiplex microsphere protease cleavage assay, flow cytometry; in the data active means inhibition above about 24%
Anthrax LF CP2: blocks anthrax lethal factor protease; inhibition, % at 10 µM; multiplex microsphere protease cleavage assay; actives 7% (n = 150); shares compounds with BoNT-A LC inh2
BoNT-F LC CP2: BoNT/F light chain protease inhibition | shares compounds with BoNT-A LC inh2 | multiplex microsphere protease cleavage assay, flow cytometry | inhibition, % at 10 µM | actives 7% (n = 150) | AID 602336
* = called active by the depositor; ? = inconclusive; . = not tested or not shown. An excerpt weighted towards active compounds, which were near 3.5% of everything screened. Unless noted, no stated cut-off is given here; in the data, active means inhibition above about 25%; inactive means the rest.

SMILES | Anthrax LF prot | Autofluor counter | BoNT-F LC inh | BoNT-A LC inh2 | BoNT-A LC CP2 | Anthrax LF CP2 | BoNT-F LC CP2 | others
COc1ccc(-c2oc3c(OC)c(OC)c(OC)c(O)c3c(=O)c2OC)cc1OC | 34* | 4692 | 11 | 39* | 17 | 19 | 19
Cc1cc2ccccc2n1CCNC(=O)Cc1ccccc1 | -76 | 1072 | -91 | 72* | 24* | 30* | 12
CCN(CC)c1ccc2cc(S(=O)(=O)c3ccc(C)cc3)c(=O)oc2c1 | 15 | 2271 | -5 | 24 | 5 | 5 | 2
Cc1cc2ccccc2n1CCNC(=O)C(C)Oc1ccccc1 (stereo unspecified) | -77 | 975 | -122 | 79* | 17 | 16 | 0
Cc1ccccc1-c1cnc(C(O)c2ccc(F)cc2C)[nH]1 (stereo unspecified) | -5 | 3927 | -6 | -1 | . | . | .
Nc1c(N(CCC2=CCCCC2)C(=O)Cc2ccc(F)cc2)c(=O)[nH]c(=O)n1Cc1ccccc1 | -3 | 5783 | -3 | -4 | . | . | .
O=C(NNC1=NCCC1)c1cccc(Br)c1 | -1 | 4194 | 22 | 0 | . | . | .
O=C(O)CCC(=O)Nc1ccccc1C(=O)NC1CCCCC1 | -1 | 2663 | -10 | 0 | . | . | .
CC(=O)Nc1ccc(S(=O)(=O)NCc2ccc3c(c2)cc(C)n3C)cc1 | -115 | 1283 | -112 | 72* | 19 | 23 | -7
Cc1cc2cc(CNC(=O)c3ccc(Br)o3)ccc2n1C | -24 | 2858 | -61 | 62* | 15 | 10 | -11
COc1ccc(C2CCCCCN2C(=O)C2CCN(S(=O)(=O)c3ccc(C)cc3)CC2)cc1 (stereo unspecified) | 0 | 3841 | 0 | 0 | . | . | .
O=S(=O)(c1ccc(NC(=S)N/N=C/c2ccc(Oc3ccccc3)cc2)cc1)N1CCOCC1 | -3 | 1982 | -7 | 0 | . | . | .
CC(=O)NC(Cc1ccccc1)C(=O)NC1CCN(C(=O)c2ccc([N+](=O)[O-])cc2)CC1 (stereo unspecified) | 0 | 2477 | -4 | 0 | . | . | .
CCCCCCCCN1C(=O)[C@H](CC(=O)NCCCOC)C[C@@]2(C(=O)OC)CCCCC=C12 | 0 | 5224 | -3 | 0 | . | . | .
Cc1cc2cc(CNC(=O)Cc3cccs3)ccc2n1C | -53 | 2301 | -62 | 75* | 20 | 9 | -23
COCCNC(=O)C1(C)CCN(C(=O)c2cc(C)nn2C(C)(C)C)C1 (stereo unspecified) | -2 | 3956 | -4 | -1 | . | . | .
Cc1cc2ccccc2n1CCNC(=O)c1ccc(S(=O)(=O)N2CCCCC2)cc1 | -126 | 1440 | -124 | 59* | 53* | 14 | -50
CCC1=Nc2ccccc2-c2nnc(SC)nc2O1 | -8 | 4512 | 34 | 2 | . | . | . | BoNT-A LC CP1=0;BoNTF LC inh 1=-4;Anthrax LF CP1=-7
COc1cc(/C=C\C(=O)NCc2ccc3[nH]c(C)cc3c2)cc(OC)c1OC | 2 | 5749 | 11 | 2 | . | . | .
O=C1CNC(=S)N1c1nc2ccccc2s1 | 32* | 3929 | ? | 2 | . | . | . | BoNT-A LC CP1=0;BoNTF LC inh 1=2;Anthrax LF CP1=0
Cc1cc2cc(CNC(=O)c3ccc(Br)o3)ccc2[nH]1 | -78 | 2858 | -110 | 67* | 23 | 18 | -18
Cc1ccc(N2C(=O)C(c3c(C)[nH]n(-c4ccccc4)c3=O)(C(F)(F)F)C3=C2CC(C)(C)CC3=O)cc1 (stereo unspecified) | 4 | 2423 | -1 | 0 | . | . | .
COc1ccc(NC(=O)c2cncc(Br)c2)c(S(=O)(=O)N2CCOCC2)c1 | -1 | 2851 | -3 | 1 | . | . | .
NC(COCc1ccccc1)c1csc(Nc2ccc(C(=O)c3ccccc3)cc2)n1 (stereo unspecified) | -9 | 3766 | -18 | 0 | . | . | .
CCC(=O)N1CCC1(C)C(=O)Nc1cccc2c1CCCC2 (stereo unspecified) | -2 | 2827 | 0 | 0 | . | . | .
SMILES | Anthrax LF prot | Autofluor counter | BoNT-F LC inh | BoNT-A LC inh2 | BoNT-A LC CP2 | Anthrax LF CP2 | BoNT-F LC CP2 | others
O=C1CN(Cc2ccccc2)CC(=O)N1 | -1 | 3950 | 46* | -2 | . | . | . | BoNT-A LC CP1=-1;BoNTF LC inh 1=-2;Anthrax LF CP1=0
O=C(Nc1ccc(S(=O)(=O)NCC2CCCO2)cc1)c1ccccc1 (stereo unspecified) | 0 | 2654 | 6 | -1 | . | . | .
Cc1ccc(C2=NN(S(C)(=O)=O)C(c3ccc4c(c3)OCO4)C2)cc1 (stereo unspecified) | 3 | 8387 | 3 | 2 | . | . | .
CCOc1ccccc1OCC(=O)OCC(=O)c1c(C)[nH]c2ccccc12 | 0 | 4284 | 14 | 3 | 1 | -1 | 2
CCOC(=O)C1=CC(=O)CC(C)(C)O1 | 1 | 3848 | 2 | 0 | . | . | .
COc1ccc2cc(C3=CC(=O)CC(C)(C)C3=O)ccc2c1 | 32* | 3419 | 22 | 26 | 9 | 6 | 4
COc1ccc(CNC(=O)N[C@@H](Cc2c[nH]c3ccccc23)C(=O)O)cc1 | 9 | 2964 | 77* | 5 | . | . | . | BoNT-A LC CP1=-1;BoNTF LC inh 1=2;Anthrax LF CP1=0
Cn1ccc2c(-c3ccc(F)cc3F)cc3c(c21)C1CCC3C1 (stereo unspecified) | 7 | 4959 | -12 | 16 | 2 | -2 | -10
CC(C)N(Cc1nc(-c2ccccc2)no1)C(=O)c1ccc(Cl)cc1 | -5 | 4289 | -7 | 0 | . | . | .
CCOC(=O)CC(C(=O)OCC)P(=O)(c1ccccc1)c1ccccc1 (stereo unspecified) | -1 | 2036 | -5 | 0 | . | . | .
CC1CCN(CCCCOc2ccccc2F)CC1 | 2 | 4189 | 0 | 3 | . | . | .
CCSc1nc2sc3c(c2c(=O)n1C1CCCCC1)CCN(C)C3 | 29 | 5142 | 11 | 45* | . | . | . | BoNT-A LC CP1=1;BoNTF LC inh 1=-1;Anthrax LF CP1=3
COc1ccc(NC(=O)CNC(=O)c2cccs2)cc1Cl | 7 | 4344 | 6 | 1 | . | . | .
CCc1cccc(NC(=O)C2CCCN(S(=O)(=O)c3cnc[nH]3)C2)c1 (stereo unspecified) | -2 | 5197 | 0 | -1 | . | . | .
O=C(COC(=O)c1cccc(OC(F)F)c1)Nc1ncccn1 | -1 | 3087 | 2 | 0 | . | . | .
CCC1CCCCN1C(=O)C1CC(c2cc(Cl)c(OC)cc2OC)=NO1 (stereo unspecified) | 1 | 5380 | -6 | 0 | . | . | .
COC(=O)c1ccc(C(=O)OC)c(NC(=O)CN(C)Cc2ccc(Cl)c(Cl)c2)c1 | 37* | 6413 | 65* | 10 | . | . | . | BoNT-A LC CP1=0;BoNTF LC inh 1=-5;Anthrax LF CP1=-5
Cc1cccc(C(=O)Nc2cccc(C(=O)N/N=C/c3cccc(C)n3)c2)c1 | -7 | 3795 | 16 | -2 | . | . | .
Cc1cc2cc(CNC(=O)c3ccc(S(=O)(=O)N(C)C)cc3)ccc2n1C | -64 | 1889 | -66 | 82* | 9 | 9 | 18
N#Cc1cccc(OC(=O)C2CCN(C(=O)c3ccc(F)cc3)CC2)c1 | -8 | 3779 | -3 | 0 | . | . | .

Screening data (PubChem)
